Measured values taken from the supplement of paper PMC4466140.

biological target: SpBzz1-D2; test: SPOT peptide array binding signal intensity (averaged, normalized) (arbitrary units (background-subtracted, floor 0; scale differs between SH3 domains)); higher = stronger binding of the SH3 domain to the peptide
Procedure, shortened: (§1)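 Spot intensities were captured after detection with anti-GST antibody, an HRP-linked anti-mouse secondary and luminol, and quantified with Genespotter. The probes were GST-fused SH3 domains from four yeast species, produced in E. coli BL21(DE3), purified on glutathione Sepharose and incubated at 10 μg/ml overnight at 4°C on cellulose-bound synthetic 15-mer peptides with cysteines replaced by serines. Binding signal is the normalized, background-subtracted spot intensity averaged over replicates, and its arbitrary units differ between domains.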

Binder	SPOT peptide array binding signal intensity
APKHAPPPVPNETDN	≤ 0

biological target: SpCyk3; test: as above
Procedure, shortened: as §1

Binder	SPOT peptide array binding signal intensity
APKHAPPPVPNETDN	≤ 0

biological target: SpHof1; test: as above
Procedure, shortened: as §1

Binder	SPOT peptide array binding signal intensity
APKHAPPPVPNETDN	≤ 0

biological target: SpHof1-2; test: as above
Procedure, shortened: as §1

Binder	SPOT peptide array binding signal intensity
APKHAPPPVPNETDN	≤ 0

biological target: SpHof1-3; test: as above
Procedure, shortened: as §1

Binder	SPOT peptide array binding signal intensity
APKHAPPPVPNETDN	≤ 0

biological target: SpHse1; test: as above
Procedure, shortened: as §1

Binder	SPOT peptide array binding signal intensity
APKHAPPPVPNETDN	140

biological target: SpLsb1; test: as above
Procedure, shortened: as §1

Binder	SPOT peptide array binding signal intensity
APKHAPPPVPNETDN	≤ 0

biological target: SpLsb4; test: as above
Procedure, shortened: as §1

Binder	SPOT peptide array binding signal intensity
APKHAPPPVPNETDN	≤ 0

biological target: SpMyo1; test: as above
Procedure, shortened: as §1

Binder	SPOT peptide array binding signal intensity
APKHAPPPVPNETDN	691

biological target: SpNbp2; test: as above
Procedure, shortened: as §1

Binder	SPOT peptide array binding signal intensity
APKHAPPPVPNETDN	≤ 0

biological target: SpPex13; test: as above
Procedure, shortened: as §1

Binder	SPOT peptide array binding signal intensity
APKHAPPPVPNETDN	≤ 0

biological target: SpRvs167; test: as above
Procedure, shortened: as §1

Binder	SPOT peptide array binding signal intensity
APKHAPPPVPNETDN	2.5

biological target: SpSla1-D1-D2; test: as above
Procedure, shortened: as §1

Binder	SPOT peptide array binding signal intensity
APKHAPPPVPNETDN	≤ 0

biological target: SpSla1-D3; test: as above
Procedure, shortened: as §1

Binder	SPOT peptide array binding signal intensity
APKHAPPPVPNETDN	≤ 0
